HCV inh = qHTS Assay for Inhibitors of Hepatitis C Virus (HCV); Huh7.5.1 HCVcc-Cre infection, luciferase reporter, 44 h; Potency, µM (highest dose often 41.8 µM), for the others: top-dose activity change, negative = inhibition, usual class: inhibitors; hit rate 3.4% among 340,000; AID 651820, 2012; note: potency is the fitted concentration of half-maximal effect
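Seed cells (1,000/well) for 4 h; treat with compound and infect with HCVcc-Cre, moi about 0.5. Incubate 44 h, then detect luciferase activity.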
VACV Venus inh = qHTS for Stage-Specific Inhibitors of Vaccinia Orthopoxvirus: Venus Reporter Primary qHTS. Vaccinia virus Venus reporter expression, fluorescence. Potency, µM (titrated, usually from 36.5 µM), without a hit: at the highest dose activity change, negative = inhibition, hits mostly inhibitors. hit rate 0.46% among 330,000. AID 720580, 2013; calls by dose curve; tested in A549 cells; note: potency is the fitted concentration of half-maximal effect; nearly all actives have a fitted effect of over 30% in size
FBPA Giardia inh = qHTS Assay for Inhibitors of Fructose-1,6-bisphosphate Aldolase from Giardia Lamblia. A8B2U2. Potency, µM (titrated, usually from 59.6 µM), for the others: at the top dose activity, negative = inhibition, most hits filed as inhibitors. AID 2451, 2010. purified Giardia FBPA. hit rate 0.71% among 290,000; note: potency is the fitted concentration of half-maximal effect; nearly all actives have a fitted effect of over 55% in size
Target sequence (A8B2U2 whole entry, looked up): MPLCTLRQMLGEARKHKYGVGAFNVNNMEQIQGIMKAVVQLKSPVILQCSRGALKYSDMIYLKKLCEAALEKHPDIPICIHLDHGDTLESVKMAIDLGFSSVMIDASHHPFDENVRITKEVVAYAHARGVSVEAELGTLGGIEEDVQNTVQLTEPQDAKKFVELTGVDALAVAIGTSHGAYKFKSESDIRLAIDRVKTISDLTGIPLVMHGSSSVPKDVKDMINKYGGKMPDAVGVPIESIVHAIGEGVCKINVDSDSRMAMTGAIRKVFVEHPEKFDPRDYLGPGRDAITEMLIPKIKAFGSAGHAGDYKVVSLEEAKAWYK
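Giardia FBPA (40 nM reagent) was preincubated 10 min at RT with compound (up to 57.5 uM final), then substrate plus GAPDH/TPI/NAD/arsenate coupling system with diaphorase/resazurin was added; resorufin fluorescence (525/598 nm) was read after 20 min.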
VACV mCherry inh = qHTS for Stage-Specific Inhibitors of Vaccinia Orthopoxvirus: mCherry Reporter Primary qHTS; Vaccinia virus mCherry reporter infection, fluorescence; Potency, µM (series often up to 36.5 µM), without a hit: top-dose activity change, negative = inhibition, usual class: inhibitors; hit rate 0.63% among 310,000; AID 720579, 2013; calls by dose curve; tested in A549 cells; note: potency is the fitted concentration of half-maximal effect; nearly all actives have a fitted effect of over 35% in size
FMDV antiviral = High Throughput Screening for Foot and Mouth Disease Virus Antivirals; FMDV antiviral cell-based qHTS; Potency, µM (series often up to 57.9 µM), inactives show at the top dose activity change, negative = inhibition, usual class: inhibitors; hit rate 1.2% among 410,000; calls by dose curve; tested in HEK293T cells; note: read-out not given here; potency is the fitted concentration of half-maximal effect; nearly all actives have a fitted effect of over 45% in size
HCMV inh = qHTS Assay for inhibitors of the human cytomegalovirus (HCMV); HFF cells, HCMV-luciferase reporter, 72 h; active compounds read low; activity change, negative = inhibition, % at 57.5 µM; hit rate 4.5% among 410,000; in the data active = activity change below about -60%; inconclusive = no clear call, values can overlap the other calls; inactive = above about -39%
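Inhibition of viral replication was scored as loss of reporter luminescence in HFFs infected with HCMV-luciferase (MOI 1 PFU/cell) for 72 h; compounds tested at 2 doses, normalized to buffer and Salinomycin controls.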
An asterisk follows results filed as active; i = inactive; ? = inconclusive; / = no result given; + = active, no number; ! = a repeat was not active. The list is not random: actives were taken first. Their share in the collection is about 7.5%. Unless noted, calls come from the whole dose curve; as a rule, active = well fitted curve in the direction sought with a large enough effect; inconclusive = small, poorly fitted or top-dose-only effect, or another doubt; inactive = no such curve, though single readings can be large; an effect the other way counts as inactive or inconclusive. % is set by controls: 0 for no effect and ±100 for the full control effect.

SMILES	HCV inh	VACV Venus inh	FBPA Giardia inh	VACV mCherry inh	FMDV antiviral	HCMV inh
CCOC(=O)CC1(C)c2nc(NC(C)=O)sc2Cc2sc(NC(C)=O)nc21	/	10.2%	/	25.2%	21.9%	-97.4*
O=C1CCCC2=C1C(c1ccc(Cl)cc1)N=C(Nc1nc3ccccc3o1)N2 (stereo not given)	/	-12.9%	/	-13.5%	/	/
Cc1cc(C)nc(Nc2nc(C(N)Cc3ccc(C(F)(F)F)cc3)cs2)n1 (stereo not given)	/	-30.0%	/	?	0.0%	-16.0
Nc1c(C(=O)O)sc2nc3c(cc12)CCCC3	11.8%	/	-9.6%	/	-3.7%	-5.0
COC(=O)c1c[nH]c2c1-c1cc(C(=O)OCc3ccccc3)n(S(=O)(=O)c3ccc(C)cc3)c1C(=O)C2=O	?	2.24µM*	/	?	7.94µM*	111.9
CCC(=O)c1ccc(O)c(CC=C(C)C)c1	-16.6%	-21.5%	0.1%	/	?	-64.3*
CCOc1ccc(N(CC(=O)Nc2c(C)n(C)n(-c3ccccc3)c2=O)S(=O)(=O)c2ccc(F)cc2)cc1	/	-3.6%	/	-0.9%	1.0%	-66.2*
C=CCN(c1ccccc1OC)S(=O)(=O)c1cccc(C(=O)NCc2cccs2)c1	4.47µM*	-29.0%	/	-30.0%	-19.8%	-63.1*
[O-][n+]1c2ccccc2c2n1CCCN=C2c1ccc(Cl)cc1	1.2%	-5.3%	/	-9.6%	47.4%	78.4
FC(F)Oc1ccc(-c2c[n+]3c(n2-c2ccccc2)CCCCC3)cc1	5.1%	/	9.0%	/	-21.5%	?
COc1cc(/C=C/C(=O)c2c(O)cc(C)oc2=O)ccc1O	/	/	-28.2%	/	-6.5%	/
N#C/C(=C\C=C\c1ccccc1[N+](=O)[O-])C(=O)NCc1ccccc1	31.6µM*	-16.6%	/	-29.6%	-39.0%	-98.4*
O=C1ON=C(c2ccccc2)/C1=C/c1ccco1	10.8%	15.6%	-26.9%	-18.0%	31.6µM*	-2.3
C/C=C/C(=O)OCC(=O)Nc1cc([N+](=O)[O-])ccc1Cl	-2.6%	?	4.0%	11.2µM*	0.0%	?
CCOc1ccccc1OCCNC(C)Cc1ccc(OC)c(S(N)(=O)=O)c1 (stereo not given)	/	/	/	/	/	4.2
O=C(O)c1ccccc1C(=O)Nc1nc(-c2ccc3ccccc3c2)cs1	?	/	/	/	33.0%	-20.9
S=C(Nc1cccc(Cl)c1Cl)NC1CCN(Cc2ccccc2)CC1	?	-26.4%	/	?	-6.3%	-65.7*
COc1cccc(CN2CCC(C(=O)N3CCN(c4ccccc4F)CC3)CC2)c1	2.7%	-12.6%	-1.0%	-16.7%	-13.4%	14.7
Cc1ncc2c(c1CNC(=O)c1cncs1)CCN(C(=O)c1ccc(C(F)(F)F)cc1)C2	/	-0.8%	/	-7.4%	-2.7%	/
Cc1ccc(Cl)cc1N1CCN(C(=O)C2CCN(S(=O)(=O)c3ccc4c(c3)oc(=O)n4C)CC2)CC1	/	?	/	i	?	+
C=CCn1c(SCC(=O)Nc2sccc2C(N)=O)nc2ccc(Cl)cc2c1=O	7.94µM*	?	3.2%	/	?	-81.9*
Cc1ccc(Nc2nc(-c3sc(N)nc3C)cs2)cc1	-8.6%	/	?	/	22.7%	57.6
COc1ccc(C(=O)Nc2ccc(OCC(F)(F)C(F)F)c(C(F)(F)F)c2)cc1OC	11.2µM*	?	-12.0%	?	?	-98.8*
O=C(c1ccc2nc(-c3ccco3)c(-c3ccco3)nc2c1)N1CCN(c2ccccc2)CC1	?	/	?	/	?	-107.7*
Cc1cccc(N2CCN(CCCNC(=O)c3nnc(Cc4c(F)cccc4Cl)o3)CC2C)c1 (stereo not given)	/	-20.9%	/	i	?	-25.8
CCC(=O)c1cc2c(cc1NC(=O)C(C)C)OCCO2	6.31µM*	9.7%	0.2%	/	-10.2%	-23.6
O=C(NCC1CCCCN1)c1cc(OCC(F)(F)F)ccc1OCC(F)(F)F (stereo not given)	10µM*	10µM*!	2.8%	35.5µM*!	0.0%	0.0
